Laboratory results published in PubChem BioAssay (NCI).
Compounds without any hit were thinned out: in the full panel of roughly 79,000, 15% have a hit. No stated cut-off is given here; in the data, active means growth inhibition above about 70%; inactive means the rest.

Assays:
[1] = NCI Yeast Anticancer Drug Screen. Data for the rad50 strain (AID 155);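 further: 0% = growth of vehicle-only cultures of the same strain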; settings: S. cerevisiae rad50 strain growth inhibition; at 50.0 µM; active compounds read high
How it was run: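 Cells are treated with compound, grown, and their growth is then scored against vehicle-only cultures of the same repair-deficient yeast strain.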

[2] = NCI Yeast Anticancer Drug Screen. Data for the mec2-1 strain (AID 157); settings: S. cerevisiae mec2-1 strain, at 50.0 µM, active compounds read high
How it was run: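 Mutant yeast (mec2-1) grown with compound; growth inhibition relative to vehicle control reported.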

[3] = NCI Yeast Anticancer Drug Screen. Data for the sgs1 mgt1 strain (AID 161);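 further: 0% = growth of cultures given vehicle only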; settings: S. cerevisiae sgs1 mgt1 strain, at 50.0 µM, active compounds read high
How it was run: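 Growth of a repair-deficient yeast mutant was monitored after compound treatment and expressed as inhibition relative to vehicle-treated cultures.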

[4] = NCI Yeast Anticancer Drug Screen. Data for the cln2 rad14 strain (AID 165);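 further: 0% = growth equal to vehicle treated cultures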; settings: S. cerevisiae cln2 rad14 strain, at 50.0 µM, active compounds read high
How it was run: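 Readout is yeast growth inhibition versus vehicle-treated controls, using a strain with cln2 and rad14 alterations exposed to compound.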

[5] = NCI Yeast Anticancer Drug Screen. Data for the bub3 strain (AID 167); settings: S. cerevisiae bub3 mutant strain, at 50.0 µM, active compounds read high
How it was run: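 Part of a panel of yeast mutants defective in DNA damage repair or cell cycle regulation. Each strain is grown with compound, and inhibition is calculated relative to solvent-treated cultures.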

[6] = NCI Yeast Anticancer Drug Screen. Data for the mlh1 rad18 strain (AID 175); settings: S. cerevisiae mlh1 rad18 strain growth inhibition; at 50.0 µM; active compounds read high
How it was run: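 Genetically defined yeast (DNA repair-deficient) exposed to compounds; growth inhibition determined relative to vehicle.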

Measured: growth inhibition

COc1ccc(Cl)cc1NC(=O)O/N=C(\Cl)C(C)C
inactive: [1] -3.65% | [2] 7.55% | [3] 10.9% | [4] 16.2% | [5] 24.9% | [6] -74.3%

O=C1CCCc2ccc3c(c21)CC1(Cc2ccccc2C1)C3
inactive: [1] -7.05% | [2] -40.2% | [3] 8.65% | [4] -6% | [5] 4.05% | [6] -5.8%

ClC(Cl)(Cl)C(N1CCN(c2ccccc2)CC1)N1CCN(c2ccccc2)CC1
inactive: [1] 8.95% | [2] -34% | [3] -29.4% | [4] -38.5% | [5] -25.9% | [6] -17.6%

O=C(O)Cc1cc(=O)[nH]n(-c2ccccc2)c1=O
inactive: [1] 14.2% | [2] 8.6% | [3] -1.3% | [4] 10% | [5] -4.65% | [6] 13.8%

O=C(Nc1ccc(CSc2ccc(Cl)cc2)o1)N1CCOCC1
inactive: [1] 15.7% | [2] 8% | [3] 40.8% | [4] 20.9% | [5] 38.4% | [6] 25.4%

COC(=O)CCCCCNC(=O)NCCCCCC(=O)OC
inactive: [1] 4.6% | [2] -21% | [3] -1.2% | [4] 6.25% | [5] -11.4% | [6] 19.1%

COCCCC12C=C(OC)C(=O)C=C1OC(c1cc(OC)c(OC)c(OC)c1)C2C (stereo not drawn)
inactive: [1] 0% | [2] -13.1% | [3] -36% | [4] -18% | [5] -32.5% | [6] -14.5%

COC(=O)C(C(=O)C(=O)Nc1c(Cl)cc([N+](=O)[O-])cc1Cl)c1nc2cc(C)c(C)cc2[nH]c1=O (stereo not drawn)
inactive: [1] 16.6% | [2] 3.1% | [3] 20.8% | [4] 14.3% | [5] -4.85% | [6] -9.75%

O=C1c2ccccc2CN1c1ccccc1
inactive: [1] -23% | [2] -25.6% | [3] -3.25% | [4] 6.45% | [5] -7.5% | [6] -2.7%

CCOC(=O)CCC(NC(=O)N1CCN(c2c(C)nc(C)[nH]c2=O)CC1)C(=O)OCC (stereo not drawn)
inactive: [1] 11.6% | [2] -0.1% | [3] 10.6% | [4] -4.7% | [5] 12.7% | [6] 18.6%

CCc1ccc2c(c1)C(C)(CC)CCC2C (stereo not drawn)
inactive: [1] -2.45% | [2] -6.5% | [3] -16.4% | [4] -43% | [5] -8.95% | [6] 8.7%

CNc1ccc(Cl)cc1S(=O)(=O)c1ccccc1[N+](=O)[O-]
inactive: [1] 3.2% | [2] 16.4% | [3] 24.8% | [4] 23.3% | [5] 5.65% | [6] -7.05%

COc1ccc(-n2[nH]c3c(cnc4ccccc43)c2=O)cc1
inactive: [1] 6.35% | [2] -33.9% | [3] -33% | [4] -10.8% | [5] -22.8% | [6] 2%

O=C(O)c1c2c(nc3ccccc13)Cc1ccccc1-2
inactive: [1] 1% | [2] -0.75% | [3] 10.1% | [4] -0.2% | [5] 17.3% | [6] -39.8%

COc1ccc(C2CC(=O)NC2=O)cc1OC (stereo not drawn)
inactive: [1] 4.8% | [2] 17.4% | [3] -6.55% | [4] -12.2% | [5] 1.8% | [6] -5.65%

COc1ccc(CCO)cc1
inactive: [1] 0.55% | [2] -36% | [3] -15.9% | [4] -10.2% | [5] -31.1% | [6] -33.2%

CCOC(=O)C(C)(C(=O)OCC)C(C)Cc1cccc2ccccc12 (stereo not drawn)
inactive: [1] -12.6% | [2] 0.95% | [3] -4.45% | [4] -31.4% | [5] -7.15% | [6] -3.6%

OC(Cc1ccc2ccccc2n1)(C(F)(F)Cl)C(F)(F)Cl
inactive: [1] -39% | [2] -55.2% | [3] -10.7% | [4] -9.7% | [5] -4.45% | [6] -31.1%

COc1ccc(CCNC(=S)NCCc2ccc(OC)cc2)cc1
inactive: [1] 11.8% | [2] 12.8% | [3] -1.4% | [4] -28% | [5] -7.25% | [6] -21%

CCCCC1(CC)COC2(CCCC2)OC1
inactive: [1] 18.6% | [2] 2.25% | [3] -11.6% | [4] 3.2% | [5] -9.7% | [6] 12.4%

CCc1cn(C2CC(CO)C(CO)S2)c(=O)[nH]c1=O (stereo not drawn)
inactive: [1] -5.5% | [2] -33% | [3] 7.85% | [4] -6.4% | [5] -8.55% | [6] -6.7%

CC(C)N(CC(=O)O)CC(=O)O
inactive: [1] -0.95% | [2] -13.4% | [3] -21.1% | [4] -5% | [5] -22.9% | [6] -16.4%

COP(=O)(CC(=O)C1OC(C)(C)OC1C(O)COCc1ccccc1)OC (stereo not drawn)
inactive: [1] -21.3% | [2] 22.9% | [3] 22.9% | [4] 14.3% | [5] 14.6% | [6] 5.85%

COC(=O)C1CCC(C)(C(=O)OC)C1(C)C (stereo not drawn)
inactive: [1] 0% | [2] -15.2% | [3] -11.9% | [4] -1.3% | [5] -12.4% | [6] -3.75%

CC(=O)/C(C)=C\c1ccc(C(C)C)cc1
inactive: [1] 8.85% | [2] -12.7% | [3] -10.9% | [4] -7.2% | [5] 10.9% | [6] -1.55%

COC(=O)c1nc(N)nc(C(=O)OC)c1C(=O)c1cccc2ccccc12
inactive: [1] -33.5% | [2] -26.1% | [3] 1.65% | [4] -26.8% | [5] -33.3% | [6] -20.9%

CSC1C(OC(=O)c2ccccc2)C(COC(=O)c2ccccc2)OC1n1cnc2ncnc(NC(=O)c3ccccc3)c21 (stereo not drawn)
inactive: [1] 45.4% | [2] 20.4% | [3] 34.6% | [4] 29.4% | [5] 6.45% | [6] 38.8%

COc1ccc(CCN=Cc2ccc(Cl)cc2)cc1OC
inactive: [1] -3.55% | [2] -28.4% | [3] 15.4% | [4] -1.2% | [5] -17.1% | [6] -10.6%

CCOc1nc(OCC)c2cnn(C)c2n1
inactive: [1] 6.3% | [2] 1.75% | [3] -3.55% | [4] -28.8% | [5] 7.55% | [6] -3.55%

Cc1cccc(NC(=O)CSc2nnc(Cc3ccccc3)o2)c1
inactive: [1] -28.1% | [2] -16.3% | [3] -15.1% | [4] -39.2% | [5] -36.7% | [6] -28.2%

CC(=O)NCC(=O)c1ccccc1
inactive: [1] 12.5% | [2] -2.4% | [3] 3.75% | [4] -7.1% | [5] -6.35% | [6] 9.5%

Cn1nc2ccccc2cc1=O
inactive: [1] 20.7% | [2] 2.65% | [3] -2.1% | [4] 14.2% | [5] 10.8% | [6] 14.9%

O=C(O)c1c(-c2ccccc2)c(=O)[nH]c2ccccc12
inactive: [1] -6.8% | [2] 4.05% | [3] -36.8% | [4] 17.1% | [5] 13.2% | [6] 11.1%

C[N+](C)(C)N=C1CCCCC1
inactive: [1] 10.9% | [2] -3.6% | [3] -11.3% | [4] 7.5% | [5] -2.6% | [6] -16.8%

COC(=O)[C@]1(C)CCC[C@]2(C)c3ccc(C(C)=O)cc3C(=O)C[C@@H]12
inactive: [1] -1.5% | [2] -10.8% | [3] 9.5% | [4] -31.6% | [5] -8.5% | [6] -15.1%

CN(C)CCNc1ncnc2nc(-c3ccc4ccccc4c3)[nH]c12
inactive: [1] -11% | [2] -20.9% | [3] 7.8% | [4] 11.6% | [5] 3.05% | [6] -18.6%

CC(=O)c1cccc(OCC(O)CN2CCN(c3ccc(C)cc3)CC2)c1 (stereo not drawn)
inactive: [1] -12.3% | [2] 3.95% | [3] 4.1% | [4] -8.9% | [5] 3.15% | [6] -2.25%

N#CC1CCCC/C1=N/NC(N)=O (stereo not drawn)
inactive: [1] -11.9% | [2] -6.65% | [3] -13.6% | [4] -6.05% | [5] -6.65% | [6] -6%

CS(=O)(=O)Nc1cccc(C(=O)O)c1
inactive: [1] 28.6% | [2] -0.05% | [3] 14.8% | [4] -2.85% | [5] -28.9% | [6] -23%

COc1ccc(NC(=S)c2ccoc2C)cc1CC(=O)OC(C)C
inactive: [1] 17.4% | [2] 18.4% | [3] 48.5% | [4] 13.2% | [5] 37.9% | [6] -18.7%

O=S(=O)(O)CCCC1S(=O)(=O)OCCOS1(=O)=O
inactive: [1] -55.1% | [2] -21.8% | [3] -8.4% | [4] -16.4% | [5] -1.3% | [6] -25.8%

CCOC(=N)CC(=O)Nc1ccccc1
inactive: [1] 4.45% | [2] 1.1% | [3] 1.65% | [4] -1.6% | [5] 3.6% | [6] 2.35%

N#Cc1ccc(OC(=O)Nc2ccccc2C(F)(F)F)cc1
inactive: [1] 2.4% | [2] -18.9% | [3] -5.2% | [4] -2.1% | [5] -14.9% | [6] -0.85%
